Data from PubChem BioAssay (EPA / NIEHS).
“And” between values parts separate entries of the source, which are not always exact repeats. Equal values may be shown once. Inconclusive results are not listed. The source made the active and inactive calls. Rule for the calls: active = hit-call score of the fitted dose curve at least 0.9, where 1 is the maximum; inconclusive = response in the unintended direction; inactive = score below 0.9.

What was measured:
AR (gene 367) = AR (gene 367) (UniProt P10275); experiment: ACEA_AR_antagonist_80hr: ACEA Biosciences xCELLigence Real-Time Cell Analysis on Androgen Receptor Antagonism for Proliferation (AID 2283787);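 note: 22Rv1 human prostate cancer cells with growth followed by electrical impedance; hits lower the impedance growth signal relative to DMSO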
Sequence of AR (gene 367) (P10275 whole entry, looked up): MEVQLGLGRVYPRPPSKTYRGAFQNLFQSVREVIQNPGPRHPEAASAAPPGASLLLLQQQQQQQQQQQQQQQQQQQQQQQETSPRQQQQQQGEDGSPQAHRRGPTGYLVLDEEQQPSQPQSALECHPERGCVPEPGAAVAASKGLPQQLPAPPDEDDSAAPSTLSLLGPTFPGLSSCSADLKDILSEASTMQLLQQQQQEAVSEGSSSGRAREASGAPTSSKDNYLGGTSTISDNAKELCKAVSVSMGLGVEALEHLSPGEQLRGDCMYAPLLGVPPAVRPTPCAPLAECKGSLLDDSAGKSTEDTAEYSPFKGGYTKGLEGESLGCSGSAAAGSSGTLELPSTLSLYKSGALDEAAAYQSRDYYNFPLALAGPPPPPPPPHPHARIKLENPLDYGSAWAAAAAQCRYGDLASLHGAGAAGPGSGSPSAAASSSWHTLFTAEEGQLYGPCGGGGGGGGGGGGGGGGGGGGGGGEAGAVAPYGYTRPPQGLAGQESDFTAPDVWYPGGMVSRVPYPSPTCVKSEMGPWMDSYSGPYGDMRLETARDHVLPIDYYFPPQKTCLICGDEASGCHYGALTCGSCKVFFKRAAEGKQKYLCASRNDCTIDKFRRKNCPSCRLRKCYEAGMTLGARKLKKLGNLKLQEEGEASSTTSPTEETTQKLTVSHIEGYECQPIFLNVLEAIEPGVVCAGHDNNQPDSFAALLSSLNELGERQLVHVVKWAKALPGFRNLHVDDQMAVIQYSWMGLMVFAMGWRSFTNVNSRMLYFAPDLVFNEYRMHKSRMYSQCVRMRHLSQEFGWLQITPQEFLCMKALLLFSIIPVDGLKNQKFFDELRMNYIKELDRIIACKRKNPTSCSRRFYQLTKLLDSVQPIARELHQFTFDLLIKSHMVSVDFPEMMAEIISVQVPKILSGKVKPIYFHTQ
Summary of the method: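 Using 22Rv1 cells held in assay medium, we dosed compounds (100 uM maximum final, 1:4 serial, eight points, 0.5% DMSO at top) and recorded cell-electrode impedance; the 80 hr timepoint was analyzed against DMSO.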

[1] = ATG_M_06_XSP2: Attagene TRANS-FACTORIAL Multi-Species (XSP2) HepG2 Assay for M06 Transcription Factor (Internal Marker) (AID 2283811);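 note: hits are increases in signal above the DMSO baseline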
Summary of the method: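 Cells of the human liver line HepG2 carried transfected reporter transcription units and were treated for 24 h. Induced reporter transcripts were detected by fluorescence after RT-PCR and capillary electrophoresis, with activity fitted in the gain direction against DMSO.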

[2] = tested on: turtle Estrogen Receptor (ERa), gene 101933533; experiment: ATG_trERa_XSP2: Attagene TRANS-FACTORIAL Multi-Species (XSP2) HepG2 Assay for turtle Estrogen Receptor (ERa) (AID 2283812);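 note: actives raise reporter signal above DMSO so AC50 reflects agonist activity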
Summary of the method: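 Readout is reporter mRNA quantified by RT-PCR with capillary electrophoresis after 24 h compound exposure, increase relative to DMSO. Uses transiently transfected human HepG2 liver cells carrying a chimeric turtle ERa-Gal4 receptor driving GAL4-UAS reporters.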

[3] = target: Estrogen receptor beta (Homo sapiens) (UniProt Q92731); experiment: ATG_hERb_XSP2: Attagene TRANS-FACTORIAL Multi-Species (XSP2) HepG2 Assay for human Estrogen Receptor (ERb) (AID 2283813);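 note: actives raise reporter mRNA above DMSO so AC50 reflects agonist induction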
Sequence of Estrogen receptor beta (Homo sapiens) (Q92731 whole entry, looked up, the tested form may be a part): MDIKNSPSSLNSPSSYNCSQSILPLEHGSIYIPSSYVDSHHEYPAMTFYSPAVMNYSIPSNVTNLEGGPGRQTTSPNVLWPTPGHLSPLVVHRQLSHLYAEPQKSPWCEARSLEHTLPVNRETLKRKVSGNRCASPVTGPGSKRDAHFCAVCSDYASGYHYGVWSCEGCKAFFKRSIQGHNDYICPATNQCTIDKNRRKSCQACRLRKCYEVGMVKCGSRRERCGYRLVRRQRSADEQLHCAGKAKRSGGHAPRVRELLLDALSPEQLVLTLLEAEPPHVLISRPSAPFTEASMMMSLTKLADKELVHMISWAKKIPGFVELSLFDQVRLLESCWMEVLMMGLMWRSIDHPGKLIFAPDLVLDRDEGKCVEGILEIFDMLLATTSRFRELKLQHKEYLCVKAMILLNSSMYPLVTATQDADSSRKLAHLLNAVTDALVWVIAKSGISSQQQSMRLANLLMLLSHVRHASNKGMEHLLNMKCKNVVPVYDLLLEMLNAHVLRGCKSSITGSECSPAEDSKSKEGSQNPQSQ
Summary of the method: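 Transient TRANS reporter system in HepG2: after 24 h of chemical, RNA is reverse-transcribed, reporter cDNA amplified, FAM-labelled and sized by capillary electrophoresis. Induction of the human ERb-Gal4 reporter is measured relative to DMSO.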

[4] = target: Estrogen receptor beta (Homo sapiens) (UniProt Q92731); experiment: ATG_hERb_XSP1: Attagene TRANS-FACTORIAL Multi-Species (XSP1) HepG2 Assay for human Estrogen Receptor (ESR2) (AID 2283788)
Summary of the method: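 Multiplexed trans-activation in transfected HepG2: ERβ-Gal4 reporter transcripts after 24 h treatment, detected by RT-PCR plus capillary electrophoresis.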

[5] = target: GAL4 Transcription Factor (Internal Marker), GAL4 (gene 855828) (UniProt P04386); experiment: ATG_GAL4_XSP1: Attagene TRANS-FACTORIAL Multi-Species (XSP1) HepG2 Assay for GAL4 Transcription Factor (Internal Marker) (AID 2283789)
Sequence of GAL4 Transcription Factor (Internal Marker), GAL4 (gene 855828) (P04386 whole entry, looked up, the tested form may be a part): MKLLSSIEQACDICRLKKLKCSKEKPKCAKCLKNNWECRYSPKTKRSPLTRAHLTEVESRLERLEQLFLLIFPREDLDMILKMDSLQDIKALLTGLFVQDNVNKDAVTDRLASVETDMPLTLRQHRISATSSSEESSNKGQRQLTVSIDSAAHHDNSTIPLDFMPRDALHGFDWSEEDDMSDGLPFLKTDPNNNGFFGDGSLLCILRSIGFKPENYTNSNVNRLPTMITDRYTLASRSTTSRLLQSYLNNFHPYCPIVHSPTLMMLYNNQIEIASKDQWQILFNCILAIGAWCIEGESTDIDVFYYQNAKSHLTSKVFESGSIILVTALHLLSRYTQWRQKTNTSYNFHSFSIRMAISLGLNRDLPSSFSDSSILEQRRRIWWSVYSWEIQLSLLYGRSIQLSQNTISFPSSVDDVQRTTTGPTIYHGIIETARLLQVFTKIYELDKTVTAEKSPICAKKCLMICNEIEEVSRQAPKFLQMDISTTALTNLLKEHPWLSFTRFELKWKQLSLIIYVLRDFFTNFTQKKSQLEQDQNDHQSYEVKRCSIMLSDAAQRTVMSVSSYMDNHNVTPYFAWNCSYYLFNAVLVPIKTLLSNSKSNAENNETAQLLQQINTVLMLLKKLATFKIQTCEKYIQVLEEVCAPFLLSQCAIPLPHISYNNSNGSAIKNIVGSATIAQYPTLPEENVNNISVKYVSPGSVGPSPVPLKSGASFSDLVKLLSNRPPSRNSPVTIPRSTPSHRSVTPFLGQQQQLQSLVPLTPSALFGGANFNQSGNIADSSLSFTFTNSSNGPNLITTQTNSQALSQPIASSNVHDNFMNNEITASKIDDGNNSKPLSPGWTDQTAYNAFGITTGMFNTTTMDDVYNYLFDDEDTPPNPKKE
Summary of the method: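 This background-control endpoint measures GAL4-driven reporter mRNA via RT-PCR and capillary electrophoresis of labelled fragments. Transiently transfected HepG2 cells were treated 24 h, with 3 nM 6-alpha-fluorotestosterone included, and gain-of-signal was fitted against DMSO.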

[6] = ATG_M_06_XSP1: Attagene TRANS-FACTORIAL Multi-Species (XSP1) HepG2 Assay for M06 Transcription Factor (Internal Marker) (AID 2283790)
Summary of the method: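 This background-control readout tracks M06 reporter mRNA, measured by RT-PCR and capillary electrophoresis. HepG2 cells transiently carrying the GAL4-UAS reporter panel were dosed for 24 h with 3 nM 6-alpha-fluorotestosterone added for partial AR stimulation; increases were scored relative to DMSO.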

[7] = ATG_M_61_XSP1: Attagene TRANS-FACTORIAL Multi-Species (XSP1) HepG2 Assay for M61 Transcription Factor (Internal Marker) (AID 2283797)
Summary of the method: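 Background-control readout: reporter transcripts measured by RT-PCR and capillary electrophoresis 24 h after dosing transiently transfected HepG2 multi-reporter cells, with 3 nM 6-alpha-fluorotestosterone present. Fitted in the positive direction relative to DMSO.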

[8] = ATG_M_32_XSP1: Attagene TRANS-FACTORIAL Multi-Species (XSP1) HepG2 Assay for M32 Transcription Factor (Internal Marker) (AID 2283799)
Summary of the method: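 Reporter transcripts from the M32 internal-control unit measured by RT-PCR, FAM labelling, HpaI digestion and capillary electrophoresis after 24 h compound exposure of transfected HepG2, 3 nM 6-alpha-fluorotestosterone included; DMSO baseline, positive-direction fit.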

[9] = target: Peroxisome proliferator-activated receptor gamma (Homo sapiens) (UniProt P37231); experiment: ATG_hPPARg_XSP1: Attagene TRANS-FACTORIAL Multi-Species (XSP1) HepG2 Assay for human Peroxisome Proliferator-activated Receptor gamma (PPARg) (AID 2283800)
Sequence of Peroxisome proliferator-activated receptor gamma (Homo sapiens) (P37231 whole entry, looked up, the tested form may be a part): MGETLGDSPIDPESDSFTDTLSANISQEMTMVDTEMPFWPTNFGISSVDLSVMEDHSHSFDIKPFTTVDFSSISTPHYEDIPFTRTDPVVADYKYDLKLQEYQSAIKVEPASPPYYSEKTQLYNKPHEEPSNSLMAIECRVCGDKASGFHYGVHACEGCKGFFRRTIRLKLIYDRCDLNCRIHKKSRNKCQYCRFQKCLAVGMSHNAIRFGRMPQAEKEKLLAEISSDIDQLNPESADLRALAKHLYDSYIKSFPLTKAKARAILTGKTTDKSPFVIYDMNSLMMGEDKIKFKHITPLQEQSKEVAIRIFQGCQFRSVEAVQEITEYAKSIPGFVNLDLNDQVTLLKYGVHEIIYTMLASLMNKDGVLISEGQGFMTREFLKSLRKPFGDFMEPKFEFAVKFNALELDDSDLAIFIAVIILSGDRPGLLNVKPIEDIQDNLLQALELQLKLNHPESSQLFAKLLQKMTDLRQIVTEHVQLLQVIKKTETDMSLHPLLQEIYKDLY
Summary of the method: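 Reporter mRNA induction, measured by RT-PCR with capillary electrophoresis 24 h after dosing, scored as gain over DMSO. Transfected HepG2 cells express exogenous NR-Gal4 chimeras driving GAL4-UAS reporters; medium includes 3 nM 6-alpha-fluorotestosterone.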

[10] = tested on: zebrafish Peroxisome Proliferator-activated Receptor gamma (PPARg), gene 557037; experiment: ATG_zfPPARg_XSP1: Attagene TRANS-FACTORIAL Multi-Species (XSP1) HepG2 Assay for zebrafish Peroxisome Proliferator-activated Receptor gamma (PPARg) (AID 2283801)
Summary of the method: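 Trans-activation readout of chimeric zebrafish PPARg–GAL4 in transiently transfected human HepG2 cells, 24 h chemical exposure (medium includes 3 nM 6-alpha-fluorotestosterone). Reporter transcripts measured by RT-PCR and capillary electrophoresis, fitted as gain over DMSO.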

[11] = target: mouse Peroxisome Proliferator-activated Receptor gamma (PPARg), Pparg (gene 19016) (UniProt P37238); experiment: ATG_mPPARg_XSP1: Attagene TRANS-FACTORIAL Multi-Species (XSP1) HepG2 Assay for mouse Peroxisome Proliferator-activated Receptor gamma (PPARg) (AID 2283802)
Sequence of mouse Peroxisome Proliferator-activated Receptor gamma (PPARg), Pparg (gene 19016) (P37238 whole entry, looked up, the tested form may be a part): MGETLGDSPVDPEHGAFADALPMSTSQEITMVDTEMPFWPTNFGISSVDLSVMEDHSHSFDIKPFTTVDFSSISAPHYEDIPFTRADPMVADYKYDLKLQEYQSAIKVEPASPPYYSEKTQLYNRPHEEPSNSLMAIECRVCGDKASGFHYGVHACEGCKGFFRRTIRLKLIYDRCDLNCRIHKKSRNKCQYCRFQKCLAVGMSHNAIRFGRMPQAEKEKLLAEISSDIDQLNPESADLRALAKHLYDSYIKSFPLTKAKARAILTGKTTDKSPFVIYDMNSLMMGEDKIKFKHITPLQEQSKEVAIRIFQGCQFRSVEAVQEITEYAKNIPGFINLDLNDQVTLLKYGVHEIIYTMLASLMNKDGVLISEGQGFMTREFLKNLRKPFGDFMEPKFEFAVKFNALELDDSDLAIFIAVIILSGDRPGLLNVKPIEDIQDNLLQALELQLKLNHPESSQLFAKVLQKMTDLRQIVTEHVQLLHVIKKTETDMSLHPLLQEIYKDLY
Summary of the method: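 Readout is reporter mRNA induction, measured by RT-PCR with 6-FAM labelling, HpaI digestion and capillary electrophoresis, 24 h post-dose relative to DMSO. Transient multi-reporter transfection of human HepG2 with mouse PPARg–GAL4 fusion; 3 nM 6-alpha-fluorotestosterone included.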

[12] = target: Nuclear receptor subfamily 1 group I member 2 (Mus musculus) (UniProt O54915); experiment: ATG_mPXR_XSP1: Attagene TRANS-FACTORIAL Multi-Species (XSP1) HepG2 Assay for mouse Pregnane X Receptor (PXR) (AID 2283803)
Summary of the method: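 Transiently transfected HepG2 cells expressing a receptor-Gal4 chimera drive a GAL4-UAS reporter; 3 nM 6-alpha-fluorotestosterone included. Reporter mRNA read 24 h post-dose by RT-PCR and capillary electrophoresis; gain of signal relative to DMSO.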

[13] = target: human Thyroid hormone Receptor alpha (TRa), THRA (gene 7067) (UniProt P10827); experiment: ATG_hTRa_XSP1: Attagene TRANS-FACTORIAL Multi-Species (XSP1) HepG2 Assay for human Thyroid hormone Receptor alpha (TRa) (AID 2283805)
Sequence of human Thyroid hormone Receptor alpha (TRa), THRA (gene 7067) (P10827 whole entry, looked up, the tested form may be a part): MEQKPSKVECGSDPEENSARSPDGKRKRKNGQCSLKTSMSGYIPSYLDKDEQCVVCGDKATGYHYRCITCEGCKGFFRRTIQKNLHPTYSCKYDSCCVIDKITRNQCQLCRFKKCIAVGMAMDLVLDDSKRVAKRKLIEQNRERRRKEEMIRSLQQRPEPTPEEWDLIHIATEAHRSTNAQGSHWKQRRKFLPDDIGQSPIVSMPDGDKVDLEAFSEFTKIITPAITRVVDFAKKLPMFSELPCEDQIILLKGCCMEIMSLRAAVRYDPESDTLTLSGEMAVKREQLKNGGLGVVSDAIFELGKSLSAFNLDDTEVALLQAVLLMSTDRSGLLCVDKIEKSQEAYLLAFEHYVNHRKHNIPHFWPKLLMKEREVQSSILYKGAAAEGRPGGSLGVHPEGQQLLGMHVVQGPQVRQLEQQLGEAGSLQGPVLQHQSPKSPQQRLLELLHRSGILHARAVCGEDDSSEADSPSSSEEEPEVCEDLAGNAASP
Summary of the method: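 Reporter transcripts from the human TRa-Gal4 TRANS unit quantified by RT-PCR, fluorescent labeling and capillary electrophoresis after 24 hours of chemical exposure in transfected HepG2 cells; medium contains 3 nM 6-alpha-fluorotestosterone. Positive direction fit against DMSO.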

[14] = tested on: turtle Thyroid Hormone Receptor, alpha (TRa), gene 101949057; experiment: ATG_trTRa_XSP1: Attagene TRANS-FACTORIAL Multi-Species (XSP1) HepG2 Assay for turtle Thyroid Hormone Receptor, alpha (TRa) (AID 2283806)
Summary of the method: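 After 24 h chemical exposure, reporter transcripts were measured by RT-PCR with fluorescent primer extension, HpaI digestion and capillary electrophoresis. Cells were transiently transfected HepG2 expressing exogenous NR-Gal4 chimeras; medium contained 3 nM 6-alpha-fluorotestosterone; fitted upward relative to DMSO.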

[15] = target: zebrafish Thyroid Hormone Receptor alpha (TRa), thraa (gene 30670) (UniProt Q98867); experiment: ATG_zfTRa_XSP1: Attagene TRANS-FACTORIAL Multi-Species (XSP1) HepG2 Assay for zebrafish Thyroid Hormone Receptor alpha (TRa) (AID 2283807)
Sequence of zebrafish Thyroid Hormone Receptor alpha (TRa), thraa (gene 30670) (Q98867 whole entry, looked up, the tested form may be a part): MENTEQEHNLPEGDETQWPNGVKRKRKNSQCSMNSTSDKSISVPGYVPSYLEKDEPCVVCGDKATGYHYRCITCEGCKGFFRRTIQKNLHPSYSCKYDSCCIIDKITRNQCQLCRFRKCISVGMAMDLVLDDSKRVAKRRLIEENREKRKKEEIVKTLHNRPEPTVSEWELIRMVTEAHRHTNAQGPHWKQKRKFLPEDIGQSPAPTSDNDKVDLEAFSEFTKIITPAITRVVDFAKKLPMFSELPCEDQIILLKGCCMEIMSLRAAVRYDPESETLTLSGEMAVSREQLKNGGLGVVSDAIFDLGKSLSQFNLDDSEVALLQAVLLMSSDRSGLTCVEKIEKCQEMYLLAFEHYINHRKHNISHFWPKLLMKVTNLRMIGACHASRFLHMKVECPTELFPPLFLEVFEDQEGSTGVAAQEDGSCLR
Summary of the method: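 Reporter transcripts driven by a chimeric zebrafish TRa–Gal4 protein were measured by RT-PCR with fluorescent labelling and capillary electrophoresis. These came from transiently transfected HepG2 cells after 24 h chemical exposure, with 3 nM 6-alpha-fluorotestosterone added; baseline was DMSO.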

[16] = target: human Thyroid hormone Receptor beta (TRb), THRB (gene 7068) (UniProt P10828); experiment: ATG_hTRb_XSP1: Attagene TRANS-FACTORIAL Multi-Species (XSP1) HepG2 Assay for human Thyroid hormone Receptor beta (TRb) (AID 2283808)
Sequence of human Thyroid hormone Receptor beta (TRb), THRB (gene 7068) (P10828 whole entry, looked up, the tested form may be a part): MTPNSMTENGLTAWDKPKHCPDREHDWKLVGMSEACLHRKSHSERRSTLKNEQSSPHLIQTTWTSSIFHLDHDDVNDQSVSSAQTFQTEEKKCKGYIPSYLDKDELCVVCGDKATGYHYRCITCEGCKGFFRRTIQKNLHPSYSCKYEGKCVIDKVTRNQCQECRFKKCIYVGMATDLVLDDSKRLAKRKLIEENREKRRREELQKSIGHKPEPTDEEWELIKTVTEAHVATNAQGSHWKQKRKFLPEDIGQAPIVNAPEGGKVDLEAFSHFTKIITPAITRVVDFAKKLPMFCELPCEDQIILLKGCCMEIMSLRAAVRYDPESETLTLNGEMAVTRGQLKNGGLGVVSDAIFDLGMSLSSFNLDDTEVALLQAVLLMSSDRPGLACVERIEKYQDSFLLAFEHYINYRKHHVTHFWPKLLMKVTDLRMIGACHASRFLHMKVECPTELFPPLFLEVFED
Summary of the method: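 Readout is reporter mRNA induction measured by RT-PCR, fluorescent labelling and capillary electrophoresis, fitted upward relative to DMSO. Transiently transfected human HepG2 cells expressing NR-Gal4 chimeras were dosed for 24 h, medium containing 3 nM 6-alpha-fluorotestosterone.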

[17] = target: zebrafish Thyroid Hormone Receptor beta (TRb), thrb (gene 30607) (UniProt Q9PVE4); experiment: ATG_zfTRb_XSP1: Attagene TRANS-FACTORIAL Multi-Species (XSP1) HepG2 Assay for zebrafish Thyroid Hormone Receptor beta (TRb) (AID 2283809)
Summary of the method: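 HepG2 cells transiently transfected with multiplexed GAL4-UAS reporter units expressing chimeric zebrafish TRb–Gal4. Dosed 24 h with 3 nM 6-alpha-fluorotestosterone present; reporter mRNA measured by RT-PCR, HpaI digestion and capillary electrophoresis; gain of signal versus DMSO.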

[18] = ATG_XTT_Cytotoxicity_XSP1: Cytotoxicity Assessment in the Attagene TRANS-FACTORIAL Multi-Species (XSP1) HepG2 Assay (AID 2283810)
Summary of the method: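 XTT viability readout taken at 24 hours post-dosing in HepG2 liver cells co-treated with 3 nM 6-alpha-fluorotestosterone. Signal loss relative to DMSO controls reflects cytotoxicity.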

[19] = target: GAL4 Transcription Factor (Internal Marker), GAL4 (gene 855828) (UniProt P04386); experiment: ATG_GAL4_XSP2: Attagene TRANS-FACTORIAL Multi-Species (XSP2) HepG2 Assay for GAL4 Transcription Factor (Internal Marker) (AID 2283814);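 note: GAL4 reporter mRNA background control in MRTU transfected cells not a receptor target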
Summary of the method: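 Background-control readout: gain-of-signal fitted against DMSO. After 24 h exposure of transfected HepG2 (MRTU, GAL4-UAS reporters; 3 nM 6-alpha-fluorotestosterone, 1.5 nM norgestrel present), transcripts quantified by RT-PCR and capillary electrophoresis fluorescence.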

Oc1ccc2c(c1)-c1ccccc1C2
AC50 (AR (gene 367)): 50 µM (active) | outcome [1]: inactive | AC50 [2]: 6.32 µM (active) and 3.91 µM (active) | AC50 [3]: 5.52 µM (active) and 2.58 µM (active)

CCCCC(CC)COC(=O)c1ccc(C(=O)OCC(CC)CCCC)cc1 (configuration not stated)
outcome (AR (gene 367)): inactive

Cc1ccc(N)cc1O
AC50 (AR (gene 367)): 74.4 µM (active)

CC(C)=CCCC(C)CCO (configuration not stated)
outcome (AR (gene 367)): inactive

CCOc1cccc(-n2cc(C(=O)N3CCN(c4cc(C(=O)O)c5ccccc5c4)CC3)nc2-c2ccc(C)cc2)c1
AC50 (AR (gene 367)): 12.5 µM (active)

Cc1ccc(O)cc1
outcome (AR (gene 367)): inactive

Fc1ccccc1[C@@H](F)COC1CCC(Nc2ncnc3[nH]ncc23)CC1 (some centres not stated)
AC50 (AR (gene 367)): 54 µM (active)

Nc1nc2ncc(CNc3ccc(C(=O)N[C@@H](CCC(=O)O)C(=O)O)cc3)nc2c(=O)[nH]1
outcome (AR (gene 367)): inactive

O=C(CCCCCCCCc1cccnc1)N1CCC(C=C(c2ccccc2)c2ccccc2)CC1
AC50 (AR (gene 367)): 7.53 µM (active)

O=C(O)c1cccc(N(Cc2cccnc2)c2ccc(OC(F)F)c(OC(F)F)c2)c1
AC50 (AR (gene 367)): 77.6 µM (active)

CCCCCCc1ccc(O)cc1O
AC50 (AR (gene 367)): 11 µM (active)

Clc1nc(Cl)c(Cl)c(Cl)c1Cl
AC50 [2]: 26.2 µM (active) and 151 µM (active) | outcome [3]: inactive

O=P(OC(CCl)CCl)(OC(CCl)CCl)OC(CCl)CCl
AC50 [4]: 26 µM (active) | outcome [5]: inactive | outcome [6]: inactive | outcome [7]: inactive | outcome [8]: inactive | outcome [9]: inactive | AC50 [10]: 78.6 µM (active) | AC50 [11]: 25.8 µM (active) | AC50 [12]: 0.447 µM (active) | outcome [13]: inactive | outcome [14]: inactive | outcome [15]: inactive | outcome [16]: inactive | outcome [17]: inactive | outcome [18]: inactive | outcome [1]: inactive | outcome [2]: inactive | outcome [3]: inactive | outcome [19]: inactive

CCCN(C1CCN(C(=O)C2CCNCC2)CC1)[C@@H]1CCc2ccc(OC)cc2C1
AC50 (AR (gene 367)): 63.9 µM (active)

CC1(C)C(=O)N(Br)C(=O)N1Br
outcome (AR (gene 367)): inactive
